Data published in PubChem BioAssay (EPA / NIEHS).
The source made the active and inactive calls. The calls were made as follows: active = hit-call score of the fitted dose curve at least 0.9, where 1 is the maximum; inactive = score below 0.9.

Key:
Details in all cases: mRNA level, 48 h; actives raise or lower the signal
[1] = read-out: 3-Hydroxy-3-Methylglutaryl-CoA Synthase 2 (HMGCS2), HMGCS2 (gene 3158); experiment: LTEA_HepaRG_HMGCS2: Life Technologies and Expression Analysis (LTEA) Assay for 3-Hydroxy-3-Methylglutaryl-CoA Synthase 2 (HMGCS2) using HepaRG (AID 2283504)
Outline: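 Differentiated human HepaRG cells were exposed in duplicate for 48 h in serum-free induction medium to eight concentrations (top 100 uM, half-log steps, 0.5% DMSO). HMGCS2 mRNA was quantified by TaqMan qRT-PCR, normalised to ACTB, GAPDH and POLR2A, then fitted bidirectionally against DMSO.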

[2] = read-out: HGF (gene 3082); experiment: LTEA_HepaRG_HGF: Life Technologies and Expression Analysis (LTEA) Assay for Hepatocyte Growth Facto (HGF) using HepaRG (AID 2283505)
Outline: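 Differentiated human HepaRG cells in serum-free induction medium were exposed in duplicate for 48 h to eight concentrations (top 100 uM, half-log steps, 0.5% DMSO). HGF mRNA was quantified by qRT-PCR, normalized to ACTB, GAPDH and POLR2A.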

[3] = read-out: Insulin Like Growth Factor 1 (IGF1), IGF1 (gene 3479); experiment: LTEA_HepaRG_IGF1: Life Technologies and Expression Analysis (LTEA) Assay for Insulin Like Growth Factor 1 (IGF1) using HepaRG (AID 2283506)
Outline: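 Differentiated human HepaRG cells were dosed for 48 h in serum-free induction medium with 0.5% DMSO, eight half-log concentrations up to 100 uM, in duplicate. IGF1 mRNA was quantified by qRT-PCR normalized to ACTB, GAPDH, POLR2A; bidirectional fitting versus DMSO.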

[4] = read-out: Intercellular Adhesion Molecule 1 (ICAM1), ICAM1 (gene 3383); experiment: LTEA_HepaRG_ICAM1: Life Technologies and Expression Analysis (LTEA) Assay for Intercellular Adhesion Molecule 1 (ICAM1) using HepaRG (AID 2283507)
Outline: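 Differentiated HepaRG cells in serum-free induction medium were exposed in duplicate for 48 h to eight half-log concentrations up to 100 uM in 0.5% DMSO. Transcript levels were measured by qRT-PCR normalized to ACTB, GAPDH and POLR2A; bidirectional fits relative to DMSO.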

[5] = read-out: Insulin-like growth factor-binding protein 1 (IGFBP1), IGFBP1 (gene 3484); experiment: LTEA_HepaRG_IGFBP1: Life Technologies and Expression Analysis (LTEA) Assay for Insulin-like growth factor-binding protein 1 (IGFBP1) using HepaRG (AID 2283508)
Outline: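 Differentiated human HepaRG cells in serum-free induction medium were exposed in duplicate for 48 h to eight concentrations, top 100 uM with half-log dilutions, in 0.5% DMSO. Transcript levels came from qRT-PCR normalised to ACTB, GAPDH and POLR2A, fitted bidirectionally against DMSO.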

[6] = read-out: Interleukin 6 (IL6), IL6 (gene 3569); experiment: LTEA_HepaRG_IL6: Life Technologies and Expression Analysis (LTEA) Assay for Interleukin 6 (IL6) using HepaRG (AID 2283509)
Outline: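 HepaRG cells exposed in duplicate for 48 h to eight half-log concentrations, top 100 uM, in 0.5% DMSO serum-free induction medium. mRNA measured by qRT-PCR, normalized to ACTB, GAPDH and POLR2A. Bidirectional fit versus DMSO.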

[7] = read-out: Interleukin 6 Receptor (IL6R), IL6R (gene 3570); experiment: LTEA_HepaRG_IL6R: Life Technologies and Expression Analysis (LTEA) Assay for Interleukin 6 Receptor (IL6R) using HepaRG (AID 2283510)
Outline: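 Differentiated human HepaRG cells, plated 48 h then switched to serum-free induction medium, were dosed in duplicate for 48 h at eight half-log concentrations up to 100 uM in 0.5% DMSO. IL6R mRNA quantified by qRT-PCR, normalized to ACTB/GAPDH/POLR2A; bidirectional fit versus DMSO.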

[8] = read-out: Potassium channel subfamily K member 1 (KCNK1), KCNK1 (gene 3775); experiment: LTEA_HepaRG_KCNK1: Life Technologies and Expression Analysis (LTEA) Assay for Potassium channel subfamily K member 1 (KCNK1) using HepaRG (AID 2283511)
Outline: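 Differentiated HepaRG cells, 48 h exposure in serum-free induction medium with 0.5% DMSO; 8 concentrations, half-log from 100 uM, duplicate. KCNK1 mRNA by qRT-PCR, normalized to ACTB, GAPDH, POLR2A; bidirectional fit vs DMSO.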

[9] = read-out: Keratin 19 (KRT19), KRT19 (gene 3880); experiment: LTEA_HepaRG_KRT19: Life Technologies and Expression Analysis (LTEA) Assay for Keratin 19 (KRT19) using HepaRG (AID 2283512)
Outline: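 Differentiated human HepaRG cells, plated 48 h, were exposed in duplicate for 48 h in serum-free induction medium to eight half-log concentrations up to 100 uM in 0.5% DMSO. KRT19 mRNA was quantified by qRT-PCR, normalized to ACTB, GAPDH and POLR2A, and fitted bidirectionally versus DMSO.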

[10] = read-out: JUN Transcription Factor, JUN (gene 3725); experiment: LTEA_HepaRG_JUN: Life Technologies and Expression Analysis (LTEA) Assay for JUN Transcription Factor using HepaRG (AID 2283513)
Outline: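 Differentiated HepaRG cells were exposed to chemicals for 48 h in serum-free induction medium, 8 concentrations from 100 uM in half-log steps, 0.5% DMSO vehicle, in duplicate. JUN mRNA was quantified by TaqMan qRT-PCR, normalized to ACTB, GAPDH, POLR2A.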

[11] = read-out: Lipase C (LIPC), LIPC (gene 3990); experiment: LTEA_HepaRG_LIPC: Life Technologies and Expression Analysis (LTEA) Assay for Lipase C (LIPC) using HepaRG (AID 2283514)
Outline: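 HepaRG cells, 48 h after plating, treated in duplicate for 48 h in serum-free induction medium over 8 half-log concentrations from 100 uM, 0.5% DMSO. LIPC mRNA by TaqMan qRT-PCR normalized to ACTB/GAPDH/POLR2A; bidirectional fit versus DMSO.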

[12] = read-out: Lipoprotein lipase (LPL), LPL (gene 4023); experiment: LTEA_HepaRG_LPL: Life Technologies and Expression Analysis (LTEA) Assay for Lipoprotein lipase (LPL) using HepaRG (AID 2283515)
Outline: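 Differentiated HepaRG cells, plated 48 h, then exposed 48 h in serum-free induction medium to 8 concentrations (top 100 uM, half-log steps) in 0.5% DMSO, duplicate. LPL mRNA measured by qRT-PCR, normalized to ACTB, GAPDH and POLR2A.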

[13] = read-out: MicroRNA 122 (MIR122), gene 406906; experiment: LTEA_HepaRG_MIR122: Life Technologies and Expression Analysis (LTEA) Assay for MicroRNA 122 (MIR122) using HepaRG (AID 2283516); also: the transcript read is the microRNA miR-122
Outline: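 Differentiated human HepaRG cells were exposed 48 h in serum-free induction medium to eight half-log concentrations (top 100 uM, 0.5% DMSO). Transcript level was measured by TaqMan qRT-PCR, normalized to ACTB, GAPDH and POLR2A, and fitted bidirectionally versus DMSO.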

[14] = read-out: matrix metalloproteinase-10 (MMP10), MMP10 (gene 4319); experiment: LTEA_HepaRG_MMP10: Life Technologies and Expression Analysis (LTEA) Assay for matrix metalloproteinase-10 (MMP10) using HepaRG (AID 2283517)
Outline: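 Differentiated HepaRG cells in serum-free induction medium exposed 48 h in duplicate to 8-point half-log series up to 100 uM in 0.5% DMSO. mRNA quantified by qRT-PCR, normalised to ACTB, GAPDH, POLR2A; bidirectional fit versus DMSO.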

[15] = read-out: MYC, MYC (gene 4609); experiment: LTEA_HepaRG_MYC: Life Technologies and Expression Analysis (LTEA) Assay for MYC using HepaRG (AID 2283518)
Outline: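 Differentiated human HepaRG cells, plated 48 h then switched to serum-free induction medium, were exposed in duplicate for 48 h to 8-point half-log series up to 100 uM in 0.5% DMSO. MYC mRNA measured by qRT-PCR, normalized to ACTB/GAPDH/POLR2A.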

[16] = read-out: Nuclear factor NF-kappa-B p105 subunit (Homo sapiens) (UniProt P19838); experiment: LTEA_HepaRG_NFKB1: Life Technologies and Expression Analysis (LTEA) Assay for Nuclear Factor Kappa B Subunit 1 (NFKB1) using HepaRG (AID 2283521);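 also: TaqMan qRT-PCR transcript normalised to ACTB GAPDH and POLR2A housekeeping genes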
Outline: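 Differentiated human HepaRG cells in serum-free induction medium with 0.5% DMSO were exposed for 48 h to eight half-log concentrations, top 100 uM, in duplicate. NFKB1 mRNA measured by Fluidigm TaqMan qRT-PCR, normalised to ACTB, GAPDH and POLR2A; bidirectional fit versus DMSO.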

[17] = read-out: Protein phosphatase 2A (PPP2R4), PTPA (gene 5524); experiment: LTEA_HepaRG_PPP2R4: Life Technologies and Expression Analysis (LTEA) Assay for Protein phosphatase 2A (PPP2R4) using HepaRG (AID 2283522)
Outline: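 Differentiated HepaRG cells in serum-free induction medium were exposed in duplicate for 48 h to eight concentrations, top 100 uM with half-log dilutions, in 0.5% DMSO. PPP2R4 mRNA was quantified by TaqMan qRT-PCR, normalized to ACTB, GAPDH and POLR2A.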

[18] = read-out: Phosphatase and tensin (PTEN), PTEN (gene 5728); experiment: LTEA_HepaRG_PTEN: Life Technologies and Expression Analysis (LTEA) Assay for Phosphatase and tensin (PTEN) using HepaRG (AID 2283523)
Outline: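 HepaRG cells, 48 h after plating, exposed in duplicate for 48 h in serum-free induction medium to 8 half-log concentrations up to 100 uM (0.5% DMSO). PTEN mRNA by qRT-PCR, normalized to ACTB, GAPDH, POLR2A; bidirectional fit versus DMSO.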

[19] = read-out: Paternally Expressed 10 (PEG10), PEG10 (gene 23089); experiment: LTEA_HepaRG_PEG10: Life Technologies and Expression Analysis (LTEA) Assay for Paternally Expressed 10 (PEG10) using HepaRG (AID 2283520)
Outline: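 Differentiated HepaRG cells, plated 48 h then switched to serum-free induction medium, were exposed in duplicate for 48 h to eight half-log concentrations topping at 100 uM in 0.5% DMSO. PEG10 mRNA was quantified by TaqMan qRT-PCR, normalised to ACTB, GAPDH and POLR2A.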

[20] = read-out: matrix metalloproteinase-3 (MMP3), MMP3 (gene 4314); experiment: LTEA_HepaRG_MMP3: Life Technologies and Expression Analysis (LTEA) Assay for matrix metalloproteinase-3 (MMP3) using HepaRG (AID 2283519)
Outline: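 HepaRG cells (~100,000/well) in serum-free induction medium were dosed in duplicate for 48 h with an 8-point half-log series from 100 uM, 0.5% DMSO. MMP3 mRNA was quantified by Fluidigm TaqMan qRT-PCR, normalized to three housekeeping genes.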

Measured: AC50

Sequence of Nuclear factor NF-kappa-B p105 subunit (Homo sapiens) (P19838 whole entry, looked up): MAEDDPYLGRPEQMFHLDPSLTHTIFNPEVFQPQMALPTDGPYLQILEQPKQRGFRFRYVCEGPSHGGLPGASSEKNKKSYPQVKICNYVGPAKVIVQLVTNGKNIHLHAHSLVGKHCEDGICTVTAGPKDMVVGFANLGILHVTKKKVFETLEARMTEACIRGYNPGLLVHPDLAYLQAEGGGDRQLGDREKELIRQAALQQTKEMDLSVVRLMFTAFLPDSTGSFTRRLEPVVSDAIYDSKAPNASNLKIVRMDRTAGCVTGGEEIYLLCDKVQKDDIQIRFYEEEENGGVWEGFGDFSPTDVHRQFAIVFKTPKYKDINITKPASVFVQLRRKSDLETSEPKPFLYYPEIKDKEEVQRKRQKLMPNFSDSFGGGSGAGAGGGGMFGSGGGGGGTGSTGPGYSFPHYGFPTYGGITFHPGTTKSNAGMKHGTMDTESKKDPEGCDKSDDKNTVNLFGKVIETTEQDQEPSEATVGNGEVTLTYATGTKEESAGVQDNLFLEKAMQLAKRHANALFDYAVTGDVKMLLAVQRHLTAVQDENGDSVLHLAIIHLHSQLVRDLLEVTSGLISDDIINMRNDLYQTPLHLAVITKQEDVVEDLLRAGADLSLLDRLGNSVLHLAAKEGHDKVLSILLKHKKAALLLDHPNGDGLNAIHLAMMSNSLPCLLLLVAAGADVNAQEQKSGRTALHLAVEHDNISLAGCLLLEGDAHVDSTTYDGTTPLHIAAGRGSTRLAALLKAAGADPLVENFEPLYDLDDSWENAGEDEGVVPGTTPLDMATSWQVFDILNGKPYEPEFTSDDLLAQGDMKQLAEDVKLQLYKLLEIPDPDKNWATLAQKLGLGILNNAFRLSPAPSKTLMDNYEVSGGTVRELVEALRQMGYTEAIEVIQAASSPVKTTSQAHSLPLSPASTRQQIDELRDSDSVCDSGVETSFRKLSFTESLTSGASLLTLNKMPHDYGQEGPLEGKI

CNCc1ccc(NC(=O)c2c[nH]c3c2C(=O)CCC3)cc1
not listed: [19] | [20]
inactive: all other assays above

C=CCCCCCCCCC(=O)O
active: [18] 0.00821 µM
not listed: [5] | [13] | [20]
inactive: all other assays above

CC/C(=C\C(=N/O)C(N)=O)C(C)[N+](=O)[O-] (centres undefined)
not listed: [5] | [16] | [20]
inactive: all other assays above

CC(C)c1cccc(C(C)C)c1N1C(=O)c2ccc(O)cc2C1=O
active: [1] 80.7 µM | [2] 93 µM | [9] 88.7 µM | [11] 82.8 µM | [12] 83.4 µM | [14] 89.9 µM | [15] 50 µM | [20] 93.4 µM | [19] 76.8 µM
not listed: [13]
inactive: all other assays above

Cn1cnc([N+](=O)[O-])c1Sc1ncnc2nc[nH]c12
active: [1] 3.93 µM | [4] 3.59 µM | [5] 2.75 µM | [8] 4.15 µM | [9] 5.94 µM | [11] 17.7 µM | [13] 4.54 µM | [15] 6.38 µM | [20] 1.9 µM | [19] 1.66 µM
inactive: [2] | [3] | [6] | [10] | [12] | [14] | [16] | [17] | [18]

C=CC(=C)CCC=C(C)C
not listed: [19]
inactive: all other assays above
